For 9 compounds, Potency and outcome results are on record in PubChem BioAssay (Tox21).

Where “and” joins values, the source holds several entries; their conditions need not be identical. Equal entries are not always repeated. Results filed as inconclusive are left out. Calls of active or inactive are those of the source. Unless noted, calls follow the shape of the dose curve; as a rule, active = well fitted curve in the direction sought with a large enough effect in the repeat runs; inconclusive = weak or mixed curves; inactive = no such curve, though single readings can be large; an effect the other way counts as inactive or inconclusive.

The nature of assay [1]: qHTS assay to test for compound auto fluorescence at 535 nm (green) in HEK293 cells (AID 720680). A general note: qHTS replaces the single test concentration by a dilution series.
Assay [2] in a line: qHTS assay to test for compound auto fluorescence at 460 nm (blue) in HEK293 cell free culture (AID 720681). Also: potency is read from the fitted curve at half-maximal effect. An outline of the steps: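 Test compounds were pinned into cell-free culture medium (DMEM with 10% FBS) and fluorescence was read directly at Ex/Em 405/460 nm. Signals were expressed as fluorescence equivalents of triamterene, with DMSO vehicle as control.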
Assay [3] in a line: qHTS assay to test for compound auto fluorescence at 535 nm (green) in HEK293 cell free culture (AID 720682). An outline of the steps: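 Steps: dispense DMEM/10% FBS into empty wells; pin in compound or DMSO; measure fluorescence at 485/535 nm. Values are fluorescein equivalents.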
Assay [4] in a line: qHTS assay to test for compound auto fluorescence at 590 nm (red) in HepG2 cell free culture (AID 720684). An outline of the steps: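 Ex 540 / Em 590 nm read of compound in cell-free MEM (10% FBS). Rose Bengal sodium reference.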
Assay [5] can be described thus: qHTS assay to test for compound auto fluorescence at 460 nm (blue) in HepG2 cell free culture (AID 720685). Also: potency is read from the fitted curve at half-maximal effect. An outline of the steps:
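Cell-free plates of MEM plus 10% FBS received 23 nL compound or DMSO vehicle; blue-channel (405/460 nm) intensity scored against triamterene as reference fluorophore.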

A short description of assay [6]: qHTS assay to test for compound auto fluorescence at 535 nm (green) in HepG2 cell free culture (AID 720686).
A short description of assay [7]: qHTS assay to test for compound auto fluorescence at 460 nm (blue) in HepG2 cells (AID 720687). Also: potency is read from the fitted curve at half-maximal effect. An outline of the steps:
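Cells (2,000/well in MEM with 10% FBS) attached overnight at 37 C, then were exposed to compound or DMSO for 1 hr at 37 C, 5% CO2. Fluorescence read at Ex/Em 405/460 nm, expressed as triamterene-equivalent signal.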

Assay [8] in a line: qHTS assay to identify small molecule antagonists of the glucocorticoid receptor (GR) signaling pathway - cell viability counter screen (AID 720693). Also: nearly all actives have a fitted effect of over 55% in size. Also: potency is read from the fitted curve at half-maximal effect.
Assay [9] is described as follows: qHTS assay for identifying genotoxic compounds that show differential cytotoxicity against isogenic chicken DT40 cell lines with known DNA damage response pathways - wild type cell line (AID 743012). Also: nearly all actives have a fitted effect of over 60% in size. Also: potency is read from the fitted curve at half-maximal effect. An outline of the steps: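 Cytotoxicity in repair-proficient parental chicken DT40 cells serves as the comparator for Rad54/Ku70- and Rev3-deficient lines. Cells were exposed to compounds for 40 h at 37 C/5% CO2, and ATP-based luminescence (CellTiter-Glo) measured viability.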

Assay [10] is described as follows: qHTS assay for identifying genotoxic compounds that show differential cytotoxicity against isogenic chicken DT40 cell lines with known DNA damage response pathways - Rev3 mutant cell line (AID 743014). Also: nearly all actives have a fitted effect of over 55% in size. Also: potency is read from the fitted curve at half-maximal effect.
Assay [11] in a line: qHTS assay to identify small molecule antagonists of the androgen receptor (AR) signaling pathway - cell viability counter screen (AID 743033; also: nearly all actives have a fitted effect of over 45% in size; also: potency is read from the fitted curve at half-maximal effect).
Assay [12] is described as follows: qHTS assay to identify small molecule antagonists of the androgen receptor (AR) signaling pathway using the MDA cell line - cell viability counter screen (AID 743041; also: nearly all actives have a fitted effect of over 45% in size; also: potency is read from the fitted curve at half-maximal effect). An outline of the steps: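 In this qHTS counter assay, fluorescence intensity after CellTiter-Fluor addition indicated viability of MDA-kb2 AR-luc cells given compounds and R1881 for 16 h at 37C.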

The nature of assay [13]: qHTS assay for identifying genotoxic compounds that show differential cytotoxicity against isogenic chicken DT40 cell lines with known DNA damage response pathways - Rad54/Ku70 mutant cell line (AID 743015). Also: nearly all actives have a fitted effect of over 60% in size. Also: potency is read from the fitted curve at half-maximal effect.
Assay [14] can be described thus: qHTS assay to test for compound auto fluorescence at 590 nm (red) in HEK293 cell free culture (AID 720683). An outline of the steps:
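Tox21 10K library compounds were pinned into cell-free DMEM with 10% FBS and fluorescence was read at excitation 540 nm. Activity is expressed as Rose Bengal sodium equivalency.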

The target of assay [15] is Glucocorticoid receptor (Homo sapiens) (UniProt P04150). Put plainly: qHTS assay to identify small molecule agonists of the glucocorticoid receptor (GR) signaling pathway (AID 720691; active = well fitted activation curve with a large enough effect in the signal ratio in the repeat runs, not every such curve was filed as active; the % refers to the signal ratio). An outline of the steps:
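Steps: seed GR-bla HeLa cells, incubate 4 h at 37 C/5% CO2; pin-transfer DMSO-dissolved compounds; incubate 18 h at 37 C; add LiveBLAzer B/G FRET substrate; after 2 h at room temperature, measure fluorescence.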

For assay [16] the target is unchanged. The assay is described as follows: qHTS assay to identify small molecule antagonists of the glucocorticoid receptor (GR) signaling pathway (AID 720692; active = well fitted inhibition curve with a large enough effect in the signal ratio in the repeat runs, not every such curve was filed as active; the % refers to the signal ratio; also: potency is read from the fitted curve at half-maximal effect). An outline of the steps:
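Antagonism was scored as loss of dexamethasone-driven (5 nM final) reporter signal in HeLa cells bearing a glucocorticoid response element–beta-lactamase construct, after 18 h compound exposure at 37 C and 2 h FRET substrate loading.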

Assay [17] addresses Androgen receptor (Homo sapiens) (UniProt P10275). Put plainly: qHTS assay to identify small molecule agonists of the androgen receptor (AR) signaling pathway using the MDA cell line (AID 743040; also: nearly all actives have a fitted effect of over 20% in size). An outline of the steps:
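Cell-based luciferase reporter: MDA-kb2, MMTV promoter (AR + GR response elements). 16 h compound exposure at 37C; ONE-Glo, 30 min RT, luminescence.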

For assay [18] the target is unchanged. The assay is described as follows: qHTS assay to identify small molecule antagonists of the androgen receptor (AR) signaling pathway using the MDA cell line (AID 743042; also: nearly all actives have a fitted effect of over 55% in size). An outline of the steps: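 MDA-kb2 cells (human breast carcinoma, stably carrying an MMTV-luciferase reporter responsive to AR and GR) were plated at 3,000 cells/well and preincubated 5 hr at 37C, then given compound plus R1881 agonist for 16 h. ONE-Glo luminescence was read.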
Tags tell the direction and shape of the fitted curve or compound fluorescence and quenching.

Sequence of Glucocorticoid receptor (Homo sapiens) (P04150 whole entry, looked up): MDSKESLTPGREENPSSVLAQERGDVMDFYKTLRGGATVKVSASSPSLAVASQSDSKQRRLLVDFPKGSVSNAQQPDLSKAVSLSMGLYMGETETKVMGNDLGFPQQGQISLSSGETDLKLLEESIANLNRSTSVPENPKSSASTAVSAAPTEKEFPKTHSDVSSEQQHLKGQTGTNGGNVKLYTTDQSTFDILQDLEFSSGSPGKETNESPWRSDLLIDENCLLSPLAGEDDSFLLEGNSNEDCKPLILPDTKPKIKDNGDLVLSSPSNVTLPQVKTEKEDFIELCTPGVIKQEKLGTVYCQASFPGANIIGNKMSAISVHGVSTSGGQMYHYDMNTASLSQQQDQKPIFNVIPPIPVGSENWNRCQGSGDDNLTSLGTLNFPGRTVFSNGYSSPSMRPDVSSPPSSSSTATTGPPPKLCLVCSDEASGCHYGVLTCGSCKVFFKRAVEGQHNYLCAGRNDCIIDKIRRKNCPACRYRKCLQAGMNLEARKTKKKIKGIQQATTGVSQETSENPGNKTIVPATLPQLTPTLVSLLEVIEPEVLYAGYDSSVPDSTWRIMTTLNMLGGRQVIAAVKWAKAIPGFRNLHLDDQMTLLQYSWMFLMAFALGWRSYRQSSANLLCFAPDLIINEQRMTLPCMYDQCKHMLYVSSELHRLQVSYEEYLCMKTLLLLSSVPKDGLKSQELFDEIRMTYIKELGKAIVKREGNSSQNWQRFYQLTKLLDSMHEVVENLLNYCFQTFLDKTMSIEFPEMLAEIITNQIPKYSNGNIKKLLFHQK
Sequence of Androgen receptor (Homo sapiens) (P10275 whole entry, looked up): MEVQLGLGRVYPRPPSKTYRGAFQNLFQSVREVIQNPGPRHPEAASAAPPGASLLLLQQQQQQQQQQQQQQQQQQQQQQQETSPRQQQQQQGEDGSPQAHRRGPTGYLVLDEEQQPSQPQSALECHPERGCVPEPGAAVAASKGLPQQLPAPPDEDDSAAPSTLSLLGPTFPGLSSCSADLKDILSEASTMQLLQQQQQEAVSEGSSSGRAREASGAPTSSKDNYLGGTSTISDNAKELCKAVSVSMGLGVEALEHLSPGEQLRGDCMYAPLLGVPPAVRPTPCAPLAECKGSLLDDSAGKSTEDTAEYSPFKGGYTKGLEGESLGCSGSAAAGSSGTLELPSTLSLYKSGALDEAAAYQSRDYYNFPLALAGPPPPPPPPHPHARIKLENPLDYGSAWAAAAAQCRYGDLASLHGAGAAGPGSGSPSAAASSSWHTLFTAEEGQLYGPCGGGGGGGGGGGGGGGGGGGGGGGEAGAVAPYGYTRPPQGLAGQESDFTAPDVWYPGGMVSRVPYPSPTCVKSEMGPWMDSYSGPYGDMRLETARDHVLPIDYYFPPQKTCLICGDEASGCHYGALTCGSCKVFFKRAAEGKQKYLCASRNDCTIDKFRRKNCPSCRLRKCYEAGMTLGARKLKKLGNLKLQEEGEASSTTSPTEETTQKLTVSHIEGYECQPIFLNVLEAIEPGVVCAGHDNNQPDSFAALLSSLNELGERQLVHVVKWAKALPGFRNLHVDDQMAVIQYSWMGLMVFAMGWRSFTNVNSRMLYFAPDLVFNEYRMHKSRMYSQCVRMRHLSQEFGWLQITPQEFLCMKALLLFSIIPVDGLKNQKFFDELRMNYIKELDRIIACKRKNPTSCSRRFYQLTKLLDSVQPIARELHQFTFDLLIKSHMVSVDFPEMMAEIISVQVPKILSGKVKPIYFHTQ

For the compound `C#C[C@]1(O)CC[C@H]2[C@@H]3[C@H](C)CC4=C(CCC(=O)C4)[C@H]3CC[C@@]21C`, the Potency entry in assay [1], in assay [2], in assay [3], in [4], in [5] and in assay [6] was “inactive” each time. Further, the Potency result in assay [7], in assay [8], in [11] and in [12] was “inactive” each time. Also, the results for the Potency in [9] and in [10] were 10.6 µM (active) and 29.8 µM (active), respectively.
As for `CCCCCCCCCCCCOCCOCCOCCOCCOCCOCCOCCOCCOCCO`, the Potency result in assay [1], in assay [2], in assay [3], in [4], in assay [5] and in assay [6] was “inactive” each time. The Potency entry in assay [7] and in assay [11] was “inactive” throughout. Besides, the Potency in assay [8] was 23.9 µM (active); in [10] it was 5.96 µM (active); in assay [13], 5.96 µM (active); in assay [12], 8.41 µM (active).
In the case of `CCCCCCCCCCCCCC[N+](C)(C)Cc1ccccc1`, the Potency result in assay [1], in [2], in assay [3], in assay [4], in assay [5] and in assay [6] was “inactive” each time. In addition, the Potency result in [7] is “inactive”. Besides, the Potency in assay [8] was 21.3 µM (active) and 24.9 µM (active); in assay [9], 473 nM (active) and 621 nM (active); in [13] it was 750 nM (active) and 493 nM (active); in assay [11], 23.9 µM (active) and 7.03 µM (active); in assay [12] it was 49.3 µM (active).
Regarding `Cc1ccc(O)c(N)c1`, the Potency result in assay [1], in [2], in [14], in assay [4], in [5] and in [6] was “inactive” throughout. Moreover, the Potency entry in [15], in assay [16], in assay [8] and in [11] was “inactive” in each case. Besides, the Potency was 54.5 µM (active) in assay [9], 54.5 µM (active) in assay [10] and 61.2 µM (active) in assay [13].
As to `Cc1cc(=O)oc2cc(O)cc(O)c12`, the Potency result in [1], in [4], in [6], in assay [8], in assay [9] and in [11] was “inactive” each time. Also, the Potency entry in assay [18] is “inactive”. In addition, the values for the Potency in [2], in [5] and in [7] were 39.8 µM (active), 39.8 µM [fluorescent] (active) and 35.5 µM [fluorescent] (active), respectively. Further, the outcome in assay [17] was inactive.
For the compound `O=C(O)c1cc(N=Nc2ccc([N+](=O)[O-])cc2)ccc1O`, the Potency result in [1], in assay [2], in assay [14], in [4], in [5] and in assay [6] was “inactive” each time. Also, the Potency result in [7], in [10] and in assay [11] was “inactive” in each case. The Potency in assay [16] is 27 µM (active); in assay [8], 21.5 µM (active); in [12], 47.7 µM (active).
In the case of `CCCNCCC`, the Potency entry in assay [1], in [2], in [14], in assay [4], in assay [5] and in assay [6] was “inactive” in each case. The Potency result in [7], in assay [15], in assay [16], in [8], in assay [10] and in [13] was “inactive” in each case. Moreover, the Potency result in [11] and in [12] was “inactive” throughout.
As for `CN1CCN2c3ccccc3Cc3ccccc3C2C1` (stereo not drawn), the Potency result in assay [1], in [2], in assay [14], in assay [4], in [5] and in [6] was “inactive” throughout. Further, the Potency entry in [7] and in assay [11] was “inactive” in each case. For the same compound, in [10], the Potency was 26.6 µM (active). The compound was classed as inactive in assay [17].
Consider `CCC(CC)C(C)CCOC(C)=O` (stereo not drawn), for which the Potency result in assay [1], in assay [2], in assay [14], in [4], in [5] and in [6] was “inactive” each time. Moreover, the Potency result in assay [7], in [8], in [9], in assay [10], in assay [11] and in assay [12] was “inactive” in each case.
